# PubChem BioAssay (NCATS)
# Inconclusive results are not listed. A call without a number means that no potency is given here. Calls of active or inactive are those of the source. Unless noted, calls follow the shape of the dose curve; as a rule, active = well fitted curve in the direction sought with a large enough effect; inconclusive = small, poorly fitted or top-dose-only effect, or another doubt; inactive = no such curve, though single readings can be large; an effect the other way counts as inactive or inconclusive.
# Assays:
# [1] = Cytotoxicity counterscreen for inhibitors of SARS-CoV-2 cell entry (AID 1645845; calls by dose curve; also: nearly all actives have a fitted effect of over 50% in size); details: outcome: dose series up to 57.1 µM unless noted
# Method in brief: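 HEK293-ACE2 cells (Expi293F stably expressing human ACE2) seeded overnight, then compound for 1 h plus 48 h at 37C. Viability as ATP content by luminescence; normalized to wells with cells and media-only wells.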
# [2] = Primary qHTS to identify inhibitors of SARS-CoV-2 cell entry (AID 1645846; calls by dose curve; also: nearly all actives have a fitted effect of over 45% in size); details: SARS-CoV-2 pseudovirus cell entry assay, luminescence; activity change, negative = inhibition: at 57.1 µM (top of the series) unless noted
# Method in brief: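 Luminescence readout (Bright-Glo luciferase) 48 h after pseudoparticle addition. HEK293-ACE2 cells, 1500/well; compound pre-incubation 1 h; Normalized to spike PP and bald PP.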
# [3] = Primary qHTS for inhibitors of nuclear receptor binding SET domain protein 2 (NSD2) in an isogenic RCH-ACV NSD2 p.E1099K mutant (9B) (AID 1645876); also: nearly all actives have a fitted effect of over 70% in size
# [4] = Primary qHTS for inhibitors of nuclear receptor binding SET domain protein 2 (NSD2) in an RCH-ACV wild type WT cells (2C) (AID 1645877); also: nearly all actives have a fitted effect of over 70% in size
# [5] = qHTS for differential inhibitors of proliferation of Plasmodium falciparum line 3D7 (AID 1876)
# [6] = qHTS for differential inhibitors of proliferation of Plasmodium falciparum line D10 (AID 1877);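 also: parasites grown with compound for 72 h before DNA staining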
# [7] = qHTS for differential inhibitors of proliferation of Plasmodium falciparum line W2 (AID 1883); details: Potency: Plasmodium falciparum W2 proliferation inhibition;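 also: parasites grown with compound for 72 h before lysis and staining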
# [8] = qHTS for differential inhibitors of proliferation of Plasmodium falciparum line HB3 (AID 1886); details: Potency: Plasmodium falciparum HB3 proliferation inhibition;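 also: parasites grown with compound for 72 h before SYBR Green readout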
# [9] = Quantitative high throughput screen for delayed death inhibitors of the malarial parasite plastid, 48 hour incubation (AID 488752); also: nearly all actives have a fitted effect of over 65% in size
# Method in brief: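 Erythrocytes infected with P. falciparum carrying an integrated firefly luciferase reporter (2% hematocrit, 0.1% parasitemia final) were exposed to compounds in RPMI 1640/0.5% Albumax for 48 h at 37 C, 5% CO2. Growth inhibition was scored as reduced luminescence.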
# Potency is read from the fitted curve at half-maximal effect.
smiles,measurement,setting,value
Cn1c(/C=C/CO)c(CO)c2c1C(=O)C=C(N1CC1)C2=O,Potency,[1],inactive
same,Potency,[2],inactive
same,Potency,[3],inactive
same,Potency,[4],inactive
Cc1[nH]ncc1-c1cc2nc([C@@H]3CC4CCN3CC4)[nH]c(=O)c2s1,Potency,[3],2350 nM (active)
same,Potency,[4],934 nM (active)
CC1(C)CC[C@]2(NC(=O)C(C)(F)F)CC[C@]3(C)[C@H](C(=O)C=C4[C@@]5(C)C=C(C#N)C(=O)C(C)(C)[C@@H]5CC[C@]43C)[C@@H]2C1,Potency,[2],1000 nM (active)
same,Potency,[4],7420 nM (active)
CC(C)(NC(=O)O[C@@H]1CN2CCC1CC2)c1csc(-c2ccc(F)cc2)n1,Potency,[1],inactive
CC(N[C@H]1C[C@@H]1c1ccccc1)c1ccc2c(c1)OCCO2 (some centres undefined),Potency,[1],inactive
same,"activity change, negative = inhibition",[2],-4.37%
same,Potency,[3],inactive
same,Potency,[4],inactive
O=C(O)CNC(=O)C1C(=O)N(C2CCCCC2)C(=O)N(C2CCCCC2)C1=O,Potency,[1],inactive
same,"activity change, negative = inhibition",[2],-12.5%
same,Potency,[3],inactive
C/C=C(\C)C(=O)N[C@@H](c1ccccc1)[C@@H](O)C(=O)O[C@H]1C[C@@]2(O)[C@@H](OC(=O)c3ccccc3)[C@@H]3[C@]4(OC(C)=O)CO[C@@H]4C[C@H](O)[C@@]3(C)C(=O)[C@H](OC(C)=O)C(=C1C)C2(C)C,Potency,[1],inactive
same,"activity change, negative = inhibition",[2],-81.8%
same,Potency,[3],26.3 nM (active)
same,Potency,[4],26.3 nM (active)
COc1cc2cc(c1Cl)N(C)C(=O)C[C@H](OC(=O)C(C)C)[C@]1(C)O[C@@H]1[C@H](C)[C@@H]1C[C@@](O)(NC(=O)O1)[C@H](OC)/C=C/C=C(\C)C2,"activity change, negative = inhibition",[2],-80.9%
same,Potency,[3],inactive
same,Potency,[4],inactive
CN1C(=O)[C@@H](NC(=O)[C@H](CCC(F)(F)F)[C@H](CCC(F)(F)F)C(N)=O)N=C(c2ccccc2)c2ccccc21,Potency,[1],inactive
same,"activity change, negative = inhibition",[2],-8.27%
same,Potency,[3],inactive
same,Potency,[4],inactive
CC(=O)O[C@@]12CO[C@@H]1C[C@H](O)[C@@]1(C)C(=O)[C@H](O)C3=C(C)[C@@H](O)C[C@@](O)([C@@H](OC(=O)c4ccccc4)[C@H]21)C3(C)C,Potency,[1],inactive
same,Potency,[3],inactive
C[C@@H]1CC[C@@]2(OC1)O[C@H]1C[C@H]3[C@@H]4CC=C5C[C@@H](O[C@@H]6O[C@H](CO)[C@@H](O[C@@H]7O[C@@H](C)[C@H](O)[C@@H](O)[C@H]7O)[C@H](O)[C@H]6O[C@@H]6O[C@@H](C)[C@H](O)[C@@H](O)[C@H]6O)CC[C@]5(C)[C@H]4CC[C@]3(C)[C@H]1[C@@H]2C,Potency,[1],inactive
same,Potency,[2],12600 nM (active)
same,Potency,[3],2350 nM (active)
same,Potency,[4],3320 nM (active)
CO/C1=C/C(C)=C\[C@@H](C)[C@@H](O)[C@@H](C)C/C(C)=C\C=C/[C@H](OC)[C@@H]([C@@H](C)[C@@H](O)[C@H](C)[C@@]2(O)C[C@@H](O)[C@H](C)[C@@H](C(C)C)O2)OC1=O,Potency,[1],1580 nM (active)
same,Potency,[2],1580 nM (active)
same,Potency,[3],49.4 nM (active)
same,Potency,[4],39.3 nM (active)
CCCCCCC(C)(C)c1cc(O)c2c(c1)OC(C)(C)C1CC=C(CO)C[C@H]21 (some centres undefined),Potency,[1],inactive
same,"activity change, negative = inhibition",[2],-8.86%
same,Potency,[3],inactive
same,Potency,[4],inactive
N#CC(O[C@@H]1O[C@H](CO[C@@H]2O[C@H](CO)[C@@H](O)[C@H](O)[C@H]2O)[C@@H](O)[C@H](O)[C@H]1O)c1ccccc1 (some centres undefined),Potency,[1],inactive
same,Potency,[3],inactive
same,Potency,[4],inactive
COC(=O)[C@]12CCC(C)(C)C[C@H]1[C@H]1C(=O)C=C3[C@@]4(C)C=C(C#N)C(=O)C(C)(C)[C@@H]4CC[C@@]3(C)[C@]1(C)CC2,Potency,[1],2820 nM (active)
same,Potency,[2],1000 nM (active)
same,Potency,[4],5900 nM (active)
COc1ccc2c(c1O)-c1cccc3c1C(C2)N(C)CC3 (centres undefined),Potency,[5],10000 nM (active)
same,Potency,[6],14100 nM (active)
same,Potency,[7],7940 nM (active)
same,Potency,[8],12600 nM (active)
Oc1ccc2c3c1O[C@H]1[C@@H](O)CC[C@@]4(O)C(C2)N(CC2CCC2)CCC314 (some centres undefined),Potency,[5],inactive
same,Potency,[6],inactive
same,Potency,[8],inactive
C[C@H]1C2Cc3ccc(O)cc3[C@]1(C)CCN2CC1CC1,Potency,[5],inactive
same,Potency,[6],inactive
same,Potency,[7],2820 nM (active)
same,Potency,[8],inactive
same,Potency,[9],inactive
NNCc1cccc(O)c1,Potency,[5],12600 nM (active)
same,Potency,[6],14100 nM (active)
same,Potency,[7],12600 nM (active)
same,Potency,[8],14100 nM (active)
same,Potency,[9],7380 nM (active)
C#CCN(C)C(C)Cc1ccccc1 (centres undefined),Potency,[5],inactive
same,Potency,[6],inactive
same,Potency,[7],inactive
same,Potency,[8],inactive
same,Potency,[9],inactive
C[C@H]1OC[C@@H](C[N+](C)(C)C)O1,Potency,[5],inactive
same,Potency,[6],inactive
same,Potency,[7],inactive
same,Potency,[8],inactive
same,Potency,[9],inactive
Nc1ncnc2c1ncn2[C@@H]1O[C@H](COP(=O)(O)CP(=O)(O)OP(=O)(O)O)[C@H](O)[C@H]1O,Potency,[5],inactive
same,Potency,[6],inactive
same,Potency,[7],inactive
same,Potency,[8],inactive
same,Potency,[9],inactive
COc1cc(C[C@@H](C)N)c(OC)cc1I,Potency,[5],inactive
same,Potency,[6],inactive
same,Potency,[7],3980 nM (active)
same,Potency,[8],inactive
same,Potency,[9],inactive
CN1CCC23CCCC[C@H]2C1Cc1ccc(O)cc13 (some centres undefined),Potency,[5],inactive
same,Potency,[6],inactive
same,Potency,[7],1580 nM (active)
same,Potency,[8],inactive
same,Potency,[9],inactive
CCCN(CCC)[C@@H]1CCc2c(F)ccc(O)c2C1,Potency,[5],1580 nM (active)
same,Potency,[6],2240 nM (active)
same,Potency,[7],891 nM (active)
same,Potency,[8],1410 nM (active)
same,Potency,[9],2620 nM (active)
COc1cc(C=C(C#N)C#N)cc(O)c1O,Potency,[7],10000 nM (active)
NC(Cn1ccc(=O)[nH]c1=O)C(=O)O (centres undefined),Potency,[5],inactive
same,Potency,[6],inactive
same,Potency,[7],inactive
same,Potency,[8],inactive
same,Potency,[9],inactive
C/C1=C/C[C@@H](/C(C)=C/c2csc(C)n2)OC(=O)C[C@H](O)C(C)(C)C(=O)[C@H](C)[C@@H](O)[C@@H](C)CCC1,Potency,[1],inactive
same,"activity change, negative = inhibition",[2],-64.3%
same,Potency,[3],52.5 nM (active)
same,Potency,[4],41.7 nM (active)
COC(=O)C(N)CCCN=C(N)N[N+](=O)[O-] (centres undefined),Potency,[5],inactive
same,Potency,[6],inactive
same,Potency,[7],inactive
same,Potency,[8],inactive
same,Potency,[9],inactive
CC(C)(O)C1C2OC(=O)C1[C@]1(O)C[C@H]3O[C@]34C(=O)O[C@H]2[C@]14C (some centres undefined) (tested in a mixture with another compound),Potency,[5],inactive
same,Potency,[6],inactive
same,Potency,[7],inactive
same,Potency,[8],inactive
same,Potency,[9],inactive
